# Compound activity: PubChem, National Center for Advancing Translational Sciences (NCATS)
# NS1 function inh: influenza NS1 inhibition | Potency, µM (series often up to 46.1 µM), without a hit: top-dose activity, positive = more growth | actives 0.4% (n = 270,000) | AID 2326; calls by dose curve; further: actives are rising curves; nearly all actives have a fitted effect of over 50% in size
#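 OD600 was taken as the measure of yeast growth restored by compound in an NS1-expressing S. cerevisiae strain. Cells had been washed out of glucose medium and diluted 1:100 into galactose -URA medium, pH 6.0.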
# AMA1 RON2 block: disrupts binding of P. falciparum AMA1 to RON2. AID 720542. AlphaScreen AMA1-biotinylated RON2 peptide binding. Potency, µM (series often up to 58.2 µM), for the others: top-dose activity change, negative = inhibition, usual class: inhibitors. actives 0.2% (n = 360,000);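 further: 0% = vehicle wells and -100% = peptide control; nearly all actives have a fitted effect of over 45% in size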
#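 AMA1 (3D7) with his tag at 25 nM final met compounds first, then biotinylated RON2 peptide at 25 nM; detection used donor plus acceptor beads, 10 µg/mL apiece, read by AlphaScreen after 30 min at room temperature.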
# Sm TGR inh: S. mansoni TGR enzyme inhibition. Q962Y6. actives 3% (n = 360,000). purified TGR, DTNB reduction, TNB absorbance 405 nm. AID 485364. Potency, µM (series often up to 114 µM), for inactives: at the highest dose activity change, negative = inhibition, actives largely listed as inhibitors; further: on the % scale 0 is the no-effect control and ±100 the full control effect; nearly all actives have a fitted effect of over 60% in size
#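 First, TGR (20 nM dispensed) and NADPH were mixed with compound. Second, a 15 min room-temperature incubation followed. Third, further NADPH and then DTNB were added to start the reaction. Finally, TNB absorbance was monitored kinetically.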
# Pf growth 96h: inhibits malaria parasite growth, 96 h; Potency, µM (titrated, usually from 28.7 µM), inactives show at the top dose activity change, negative = inhibition, hits mostly inhibitors; actives 6.9% (n = 320,000); AID 504834; P. falciparum luciferase reporter growth, 96 h; further: on the % scale 0 is the no-effect control and ±100 the full control effect
#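 Two-generation exposure (96 h) targets delayed-death phenotype. Reporter parasites carrying integrated firefly luciferase, in red cells at 2% hematocrit and 0.05% parasitemia final, kept at 37 C, 5% CO2; luminescence loss indicates inhibition.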
# Pf growth 48h: inhibits P. falciparum growth in the first generation, 48 h. actives 5.9% (n = 310,000). Potency, µM (top dose mostly 28.7 µM), for the others: top-dose activity change, negative = inhibition, actives largely listed as inhibitors. P. falciparum luciferase growth in erythrocytes, 48 h; further: on the % scale 0 is the no-effect control and ±100 the full control effect
#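 Compounds are pin-transferred into medium, infected erythrocytes (2% hematocrit, 0.1% parasitemia final) are added, and plates sit one parasite generation at 37 C in 5% CO2. Detection reagent is then added and luminescence measured.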
# An asterisk follows results filed as active; ? = inconclusive; / = no result given; ! = a repeat was not active; [ ] = dose if it differs, or a comment. Sampled rows, rich in hits. Any-hit rate of the full collection: about 11%. Unless noted, the call rests on the fitted dose curve; in most records, active means well fitted curve in the direction sought with a large enough effect; inconclusive means small, poorly fitted or top-dose-only effect, or another doubt; inactive means no such curve, though single readings can be large; an effect the other way counts as inactive or inconclusive. Potency means the concentration at half of the fitted maximal effect.
SMILES,NS1 function inh,AMA1 RON2 block,Sm TGR inh,Pf growth 96h,Pf growth 48h
CC1(C)[C@@H]2CC[C@]1(C)[C@@H](OC(=O)CSC#N)C2,0.3%,/,/,-18.6%,-12.1%
O=C1C(=O)c2ccccc2C(O)=C1C1CCC(c2ccc(Cl)cc2)CC1 (stereo not given),/,-11.9%,0.1%,0.0005µM*,0.0006µM*!
COC(=O)c1cc(-c2ccc(S(=O)(=O)N3CCCCC3)cc2)c(C(F)(F)F)s1,7.8%,30.8%,9.7%,?,11.7µM*
COc1cccc(CNC(=O)COC(=O)c2ccc(-c3ccc(O)cc3)cc2)c1,/,-7.9%,/,/,/
COc1cc2c(cc1OC)C1O[C@](CCCCN3C(=O)c4ccccc4C3=O)(C2)OC2=C1C(=O)CCC2,-4.8%,/,?,1.51µM*,1.51µM*
Cc1ccc2onc(CNC(=O)N3CCN(c4cc(Cl)ccc4C)CC3)c2c1,/,/,-0.5%,/,/
O=C(CN1CCN(CCN2C(=O)c3cccc4cccc(c34)C2=O)CC1)c1ccc(Cl)cc1,11.8%,/,14.1µM*,?,?
CC(C)n1ncc2c(C(=O)N3CCN(Cc4ccc(Cl)s4)CC3)cc(C3CC3)nc21,/,-0.2%[11.6 µM],-17.1%,?,13.1µM*
Cc1ccc(N=C2NC(=O)/C(=C/c3cccn3C)S2)c(C)c1,6.4%,?,8.6%,11.7µM*,?
Cc1cc(Br)c(S(=O)(=O)NCc2cccnc2)cc1C,1.0%,0.0%,27.7%,0.2%,-8.2%
Cc1c([C@@H]2C[C@H]3CN(Cc4cccc(Cl)c4)C(=O)[C@]34CCCN24)cnn1C,-1.4%,7.0%,-4.2%,?,?
Cc1ccnc(NC(=O)c2cccc(NC(=O)CC3SC(N4CCCCC4)=NC3=O)c2)c1 (stereo not given),/,-1.2%,0.6%,8.28µM*,?
CN1CCN(c2nc(-c3ccccc3)nc3c2oc2ccccc23)CC1,-50.5%,-5.3%,0.0%,5.86µM*,?
O=C(Nc1nnc(-c2ccco2)o1)c1ccc(S(=O)(=O)N2CCCC2)cc1,/,74.9%,-3.8%,?,11.7µM*
O=C(CC1C(=O)NCCN1Cc1ccoc1)NCCc1ccc(Cl)cc1 (stereo not given),-3.0%,4.8%,?,?,19.1%
Oc1ccccc1-c1cncn1Cc1ccccc1,-1.4%,-2.0%,-1.0%,14.7µM*,/
COc1ccc(OCCN(C)Cc2c(O)ccc3ccccc23)cc1,9.6%,6.2%,1.12µM*,38.7%,3.9%
Cc1cccc(NC(=O)CN2CCN(C(=O)CN3C(=O)NC4(CCCCC4C)C3=O)CC2)c1C (stereo not given),/,8.5%,/,/,/
CCc1ccc(NC(=O)CC2C(=O)N(c3ccc(Cl)cc3)C(=O)N2Cc2cccs2)cc1 (stereo not given),/,/,5.4%,/,/
CN(CC(=O)Nc1ccc(F)cc1)C(=O)COc1ccc([N+](=O)[O-])cc1Cl,-6.6%,3.1%,0.4%,41.5%,-21.1%
Cc1cc(OCC(=O)NCC(c2ccc(F)cc2)N2CCOCC2)ccc1Cl (stereo not given),/,-2.9%,4.2%,9.28µM*,9.28µM*
COc1cccc(C(=O)Nc2ccccc2-c2nnc(-c3cccc(OC)c3)o2)c1,/,/,-0.3%,/,/
CCOc1[nH]n(-c2ccccc2)c(=O)c1C=NCC(=O)OC,/,35.3%,-3.0%,-163.8%,?
CCOCCCNCc1cn(-c2ccc(F)cc2F)nc1-c1ccccc1C,4.1%,-0.3%,-30.6%,?,?
Cc1cc(Nc2cc(F)ccc2C)n2nc(C)nc2n1,6.8%,0.0%,-8.3%,12.8%,32.6%
SMILES,NS1 function inh,AMA1 RON2 block,Sm TGR inh,Pf growth 96h,Pf growth 48h
COc1ccccc1/C=C/C(=O)NNC(=O)c1cc(C)oc1C,/,92.8%,-5.0%,0.1%,?
O=C(NCc1ccco1)C1CC(c2ccccc2O)=NO1 (stereo not given),0.0%,33.8%,-13.3%,?,-0.8%
Cc1cc(C)n2nc(SCC(=O)c3ccc[nH]3)nc2n1,4.4%,112.9%,31.6µM*,1.2%,?
COc1ccc(C(C(=O)NC(C)(C)C)N(Cc2ccc(C)cc2)C(=O)CCC(=O)Nc2cc(C)on2)cc1 (stereo not given),-1.8%,?,/,14.0%,9.28µM*
CC(C)NC1(C(N)=O)CCNCC1,/,-2.4%,/,/,/
CCN(CC)C(=O)CSc1nc2c(sc(=S)n2-c2ccccc2OC)c(=O)n1-c1ccccc1,0.3%,-19.8%,17.7%,?,11.7µM*
CN(CC1COc2ccccc2O1)C(=O)Cn1cc(C(F)(F)F)ccc1=O (stereo not given),/,27.9%,/,/,/
CCCC1(C)Nc2ccccc2-c2nc3ccccc3n21 (stereo not given),-59.4%,11.8%,-22.6%,2.08µM*,?
CCC(C)NC(=O)C(=O)NCc1ccccn1 (stereo not given),8.0%,19.1%,/,13.4%,4.9%
COc1ccc(-c2c(=O)n(OC)c3ccccc3[n+]2[O-])cc1OC,-0.2%,-9.9%,?,10.4%,15.0%
COc1cc2nc(CN(C)Cc3ccc(Cl)cc3)[nH]c(=O)c2cc1OC,1.5%,30.4%,-2.0%,?,0.0%
COc1cc2cc(C(c3nnnn3C3CCCC3)N3CCCCCC3)c(=O)[nH]c2cc1OC (stereo not given),-31.1%,-9.5%,35.5µM*,-11.3%,?
COc1cc2c(cc1OC)CN(C1CCC(C(C)(C)C)CC1)CC2 (stereo not given),/,30.0%,/,/,/
COc1ccc(CNCC(O)(c2ccc(Cl)cc2)c2ccc(Cl)cc2)cc1OC,-6.8%,-9.3%,-21.7%,1.47µM*,2.08µM*
COc1ccc(-c2cc(C(F)(F)F)c(C#N)c(=O)[nH]2)cc1,0.7%,-2.3%,-34.3%,22.8%,4.2%
COc1ccccc1NC(=S)N(Cc1ccco1)Cc1cc2cc(C)c(C)cc2[nH]c1=O,15.9%,-11.7%,1.3%,2.08µM*,13.1µM*
CCn1c2ccccc2c2cc(N=C3SC(CC(=O)Nc4ccccc4OC)C(=O)N3CCOC)ccc21 (stereo not given),?,-1.4%,-6.5%,?,9.28µM*
O=C(NCCCN1CCOCC1)c1ccc(/C=C2\Oc3ccccc3N(Cc3ccccc3F)C2=O)cc1,8.9%,-3.9%,-10.0%,8.28µM*,-29.7%
CCC(=O)Nc1ccc(NC(=S)Nc2ccccc2)cc1,6.2%,7.7%[11.6 µM],-24.1%,11.7µM*,26.0%
CCOC(=O)c1sc(-c2ccccc2)cc1NC(=O)Nc1ccccc1,-24.5%,-5.0%[11.6 µM],-10.7%,?,0.0%
CN(C)S(=O)(=O)c1ccc(Cl)c(C(=O)OCC(=O)NC(=O)c2cccn2C)c1,-12.7%,-12.8%,-0.5%,59.7%,9.7%
Cc1cc(=O)oc2ccc(OCC(=O)N3CCC(C)CC3)cc12,-8.1%,-3.5%,17.8µM*,-0.3%,27.9%
NC(=O)c1cc2nc(-c3ccco3)cc(C(F)(F)F)n2n1,4.7%,3.1%,?,-0.2%,18.4%
